The source of these data is PubChem BioAssay AID652058 (Broad Institute, 2013).

Screen size: about 1,200 compounds; about 870 (72%) were called active. Roughly 3% stayed inconclusive and do not appear here. So high a share suggests a set chosen from earlier hits. These entries were drawn from the full list. Entries with a potency or affinity are not part of this list. Unmarked numbers belong to inactive results.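 Rule for the calls: active = every test run fits a falling curve whose half-maximal concentration is at most twice the top valid dose; inconclusive = runs disagree, or flat 30 to 70% inhibition, or poor fit; inactive = every run inactive: flat, rising or weaker potency.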

The nature of the assay: ZM109 Env clade C HIV-1 fusion inhibitors, dose response, HeLa effector, CEM target cells, luciferase, cherry-pick (AID 652058).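 Note: 0% = neutral control wells and -100% = maraviroc 300 nM wells.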 The conditions noted are these: HeLa Env/CEM cell fusion, 16-24 h; series mostly up to 35 µM; activity change, negative = inhibition: at the top concentration.
Consider `Cc1[nH]c2ccccc2c1/C=N\NC(=O)c1ccccc1Cl`, for which the “activity change, negative = inhibition” value is 39.8%.
In the case of `COc1ccc(CCNC(=O)C2CCCN(Cc3nc(-c4cccc(Cl)c4)oc3C)C2)cc1OC` (stereo unspecified) it was -35.4%; in that of `O=C(NCc1cccc(F)c1)[C@@H]1[C@@H](CO)[C@@H]2Cn3c(ccc(-c4cccnc4)c3=O)[C@H]1N2CC1CC1`, -17.1%; in that of `CCCNC(=O)N1[C@H](C#N)[C@H](c2ccc(-c3cccc(OC)c3)cc2)[C@@H]1CO`, 127%.
Then `N#C[C@@H]1[C@H](c2ccc(-c3ccccc3F)cc2)[C@@H](CO)N1C(=O)Cc1ccccc1`, with -31.2%; and `S=c1nc[nH]c2c1[nH]c1ccc(Cl)cc12`, with 77%.
Then `Cc1cc(C(=O)CN2C(=O)c3ccccc3S2(=O)=O)c(C)n1C(C)C`, with -55.3%; and `Cc1onc(-c2ccccc2)c1C(=O)Nc1ccc(Br)cc1Cl`, with -20.5%; and `Cc1onc(-c2ccccc2)c1C(=O)NC(=S)NNC(=O)c1ccc(O)cc1`, with 41%.
For `COc1ccc(S(=O)(=O)NC[C@@H]2CC[C@H]3[C@H](CN3Cc3cc(F)ccc3F)O2)cc1`, the “activity change, negative = inhibition” value is 19.1%.
Then `CCS(=O)(=O)Nc1ccc2c(c1)C(=O)N(C)C[C@H](OC)[C@@H](C)CN(C(=O)C1CCC1)[C@H](C)CO2`, with 101%; and `CCCC(=O)Nc1ccc2c(c1)OC[C@@H](C)N(C(=O)CN(C)C)C[C@H](C)[C@@H](OC)CN(C)C2=O`, with -17.8%.
In the case of `CO[C@H]1CN(C)C(=O)c2cc(NC(=O)C3CCOCC3)ccc2OC[C@H](C)N(Cc2nccs2)C[C@H]1C` it was -16.3%; in that of `CO[C@@H]1CN(C)C(=O)c2cc(NS(=O)(=O)c3ccc(C)cc3)ccc2OC[C@H](C)N(C(=O)NC(C)C)C[C@@H]1C`, 59.6%; in that of `CO[C@@H]1CN(C)C(=O)c2ccc(NS(C)(=O)=O)cc2OC[C@@H](C)N(C(=O)C2CCCCC2)C[C@H]1C`, 135%.
Regarding `CCC(=O)Nc1ccc2c(c1)C(=O)N(C)C[C@@H](OC)[C@H](C)CN(C(=O)CC)[C@@H](C)CO2`, the “activity change, negative = inhibition” value was 55.8%.
In the case of `CCCC(=O)Nc1ccc2c(c1)C(=O)N(C)C[C@@H](OC)[C@@H](C)CN(Cc1nccs1)[C@@H](C)CO2` it was 1.12%; in that of `Clc1ccc2c(c1)C1=C(C(c3ccncc3)O2)C(c2ccc(Br)cc2)n2ncnc2N1` (stereo unspecified), 36.6%; in that of `COc1ccc(CC(=O)Nc2cccc(S(=O)(=O)N3CCCCCC3)c2)cc1OC`, -2.63% [at 16 µM].
In the case of `CC1CCCC(C)N1CCCNC(=O)c1nn(C)c2c1CSc1ccccc1-2` (stereo unspecified) it was 20.6%.
Then `CN1C(=O)C2(c3ccccc31)N(C)CC(c1ccccc1)C21SC(=S)N(Cc2ccco2)C1=O` (stereo unspecified), with 6.82%.
`O=C(Nc1ccc(S(=O)(=O)N2CCCC2)cc1)c1ccc(CN2CCOCC2)cc1`: the “activity change, negative = inhibition” value is -10.5%.
In the case of `CCN(CC)c1ccc(/C=N/N2C(C)CCCC2C)c(O)c1` (stereo unspecified) it was 35.2%; in that of `Nc1nonc1C(=O)NCCNCc1cc(Br)ccc1OCc1ccccc1F`, -2.3%; in that of `Cn1c(SCc2nc(-c3ccc(Cl)cc3)no2)nnc1-c1cccs1`, -18.2%.
Then `Cc1ccc(COC(=O)c2cc(S(=O)(=O)N3CCCCC3)ccc2N2CCOCC2)cc1`, with 47%.
Regarding `O=C(COC(=O)c1cc(S(=O)(=O)N2CCOCC2)ccc1O)NCc1ccc2c(c1)OCO2`, the “activity change, negative = inhibition” value is 2.67%.
Then `CCNC1CCC(Nc2ccnc3cc(Cl)ccc23)CC1` (stereo unspecified), with -13.6%.
Then `CCC(C)NS(=O)(=O)c1ccc(S(=O)(=O)N2CCCC3(CCCCC3)C2)cc1` (stereo unspecified), with -47.6%; and `CC(=O)Nc1ccc(NC(=O)CN(c2ccc(C34CC5CC(CC(C5)C3)C4)cc2)S(C)(=O)=O)cc1`, with 197%; and `CC(CCc1ccco1)NC(=O)CCc1nnc2ccc(NCc3ccccc3Cl)nn12` (stereo unspecified), with 147%.
As for `CCOc1ccccc1CNc1ncnc2ccc(-c3c(C)noc3C)cc12`, the “activity change, negative = inhibition” value was -26.9%.
In the case of `OCC[C@@H]1C[C@@H](O)[C@H](O)[C@]2(OCc3ccccc32)O1` it was -30.9%.
In the case of `Cc1ccc2c(c1)c1c3n2CCN(CCC#N)C3CCC1` (stereo unspecified) it was 72.5%; in that of `COc1ccccc1S(=O)(=O)n1cc(Cc2ccccc2)c(N)n1`, 2.38%.
As to `CCc1nc2ccccc2c(C(=O)OCC(=O)Nc2cccc(S(=O)(=O)N3CCOCC3)c2)c1C`, the “activity change, negative = inhibition” value is 168%.
Then `CCCCCn1c(C(C)NC(=O)CCC)nc2ccccc21` (stereo unspecified), with -31%; and `C=CCNc1nc2c(c(=O)n(C)c(=O)n2C)n1CCCCCC`, with 155%.
Take `COc1ccc(C(O)c2nc3ccccc3n2C)cc1OC` (stereo unspecified): the “activity change, negative = inhibition” value is -23.7%.
Then `COc1ccc(/C(C)=N/NC(=O)c2cccc(S(=O)(=O)N3CCCC3)c2)c(O)c1`, with -36.4% [at 16 µM]; and `Cc1cc2c3c(c1)C1(SCC(=O)N1c1ccc(F)cc1)C(=O)N3C(C)(C)CC2C` (stereo unspecified), with -68.3% [at 15 µM].
In the case of `Nc1cc2c(cc1Br)[nH]c(=O)c1ccccc12`, the “activity change, negative = inhibition” value is -25.2%.
Then `CCc1nnc(NC(=O)[C@@H](NC(=O)c2cccc(S(=O)(=O)N(CC)CC)c2)C(C)C)s1`, with 39.5%.
In the case of `COc1ccc(N2CCN(C(=O)C3CCC(Cn4c(=S)[nH]c5ccccc5c4=O)CC3)CC2)cc1` (stereo unspecified) it was -44.6%; in that of `Fc1ccc(-n2nnnc2-c2cnc(-c3cccs3)nc2C(F)(F)F)cc1`, 91% [at 16 µM].
In the case of `O=C(N/N=C/c1ccc(-n2ccnc2)cc1)c1cccs1` it was 73.5%.
